Where “and” joins values, the source holds several entries; their conditions need not be identical. Equal entries are not always repeated. About 83,000 compounds went through this panel and 20% of them were active in at least one assay; those are over-represented in the sample as a whole.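 For each line, cells grew in 96-well plates with the test compound present at a single concentration for 48 hours.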 Calls of active or inactive are those of the source. Rule for the calls: active = growth percent below 10; inactive = the rest.
Assays:
Assay in all cases: NCI-60 one-dose screen, 48 h (100 = growth as untreated, 0 = no growth, -100 = all killed)
Conditions in all cases: 10 µM unless noted
SK-MEL-2 melanoma = system: SK-MEL-2 melanoma
EKVX NSCLC = system: EKVX NSCLC
SN12C renal = system: SN12C renal
UO-31 renal = system: UO-31 renal
TK-10 renal = system: TK-10 renal
ACHN renal = system: ACHN renal
CAKI-1 renal = system: CAKI-1 renal
A498 renal = system: A498 renal
MOLT-4 leukemia = system: MOLT-4 leukemia
CCRF-CEM leukemia = system: CCRF-CEM leukemia

SMILES | growth (SK-MEL-2 melanoma) | growth (EKVX NSCLC) | growth (SN12C renal) | growth (UO-31 renal) | growth (TK-10 renal) | growth (ACHN renal) | growth (CAKI-1 renal) | growth (A498 renal) | growth (MOLT-4 leukemia) | growth (CCRF-CEM leukemia)
CC(C)c1ccc2nc3ccc(C(=O)NCCN4CCN(c5ccccc5)CC4)cn3c(=O)c2c1 | 75.4% (inactive) | 74.5% (inactive) | 69.9% (inactive) | 50% (inactive) | 93.9% (inactive) | 72.1% (inactive) | 63.4% (inactive) | 81.8% (inactive) | 38% (inactive) | 
COc1ccccc1/C=C\C(=O)c1ccccc1 | 87.6% (inactive) | 85.2% (inactive) | 76.8% (inactive) | 44.1% (inactive) | 104% (inactive) | 77% (inactive) | 83.2% (inactive) | 101% (inactive) | 58.1% (inactive) | 
O=C(Oc1cccc2cccnc12)c1ccccc1 | 110% (inactive) and 96.7% (inactive) | 91% (inactive) and 107% (inactive) | 86% (inactive) and 104% (inactive) | 78.6% (inactive) and 82% (inactive) | 106% (inactive) and 107% (inactive) | 96.5% (inactive) and 104% (inactive) | 89.7% (inactive) | 117% (inactive) | 80% (inactive) | 
CCCCCCCCCCCCCCCC[N+](C)(CCO)Cc1cnc[nH]1 (configuration not stated) | -78.5% (active) | 38.1% (inactive) | -4.78% (active) | 27.6% (inactive) | -35.1% (active) | 3.11% (active) | 40.9% (inactive) | -5.4% (active) | -77.2% (active) | 
COc1cc(/C=C(/C)C[N+](=O)[O-])ccc1O | 96.9% (inactive) | 109% (inactive) | 86.3% (inactive) | 73.3% (inactive) | 87.4% (inactive) | 95.9% (inactive) | 84.3% (inactive) |  | 80.6% (inactive) | 56.9% (inactive)
Cc1ccc2nc(-[n+]3cc4ccccc4cc3C)ccc2c1 | 39.5% (inactive) | 62% (inactive) | 13.2% (inactive) | 88.8% (inactive) | 81.9% (inactive) | 103% (inactive) | 103% (inactive) | 52.5% (inactive) | 44.7% (inactive) | 
C=C(Cl)C(=NC(C)(C)C)Nc1ccccc1C | 139% (inactive) | 90.4% (inactive) | 83.5% (inactive) | 80.7% (inactive) | 106% (inactive) | 91% (inactive) | 104% (inactive) | 105% (inactive) | 72.2% (inactive) | 
S=C(NCCNC(=S)[S][Sn]([c]1ccccc1)([c]1ccccc1)[c]1ccccc1)[S][Sn]([c]1ccccc1)([c]1ccccc1)[c]1ccccc1 | -93.1% (active) | -91.4% (active) | -79.7% (active) | -100% (active) | -100% (active) | -100% (active) | -71.3% (active) |  | -32.8% (active) | -35.3% (active)
O=C1c2ccccc2C(=O)N1c1ccccc1 | 128% (inactive) | 93% (inactive) | 97.2% (inactive) | 89.1% (inactive) | 117% (inactive) | 99.5% (inactive) | 81.3% (inactive) | 109% (inactive) | 103% (inactive) | 
Cc1ccc2nc(C[n+]3ccc4ccccc4c3)ccc2c1 | 78.8% (inactive) | 72.2% (inactive) | 39.3% (inactive) | 85.7% (inactive) | 95% (inactive) | 101% (inactive) | 98.3% (inactive) | 81% (inactive) | 71.9% (inactive) | 
COc1cc(/C=C/C(C)=O)ccc1O | 105% (inactive) | 91.8% (inactive) and 112% (inactive) | 98.1% (inactive) and 104% (inactive) | 66% (inactive) and 88.4% (inactive) | 97.7% (inactive) and 142% (inactive) | 95.9% (inactive) and 95% (inactive) | 93.4% (inactive) and 115% (inactive) | 79.1% (inactive) and 116% (inactive) | 95.8% (inactive) and 87.2% (inactive) | 
COc1ccc2nc3cc(Cl)ccc3c(NCCNc3c4ccc(Cl)cc4nc4ccc(OC)cc34)c2c1 | -73.1% (active) | -83.5% (active) | -89.6% (active) | -90.3% (active) | -92.7% (active) | -94.7% (active) |  | 22.2% (inactive) | -76% (active) | -10.9% (active)
CC1OC2CC(=O)OC2C2=C1C(=O)c1c(O)cccc1C2=O (configuration not stated) | -61.2% (active) | -53.3% (active) | -94.9% (active) | -90.7% (active) | -96.2% (active) | -97.4% (active) | -82.5% (active) |  | -7.62% (active) | 
CN(C)c1ccc(/C=N/N=C(\C#N)[S][Sn]([Cl])([c]2ccccc2)[c]2ccccc2)cc1 | 40.3% (inactive) | 44% (inactive) | 28.8% (inactive) | -0.649% (active) | -24.1% (active) | -51% (active) | 46.4% (inactive) | 32% (inactive) | 6.2% (active) | 
S=C(N/N=C/c1ccccn1)Nc1ccccn1 | -5.58% (active) | 41.4% (inactive) | 33.7% (inactive) | 13% (inactive) | 31.4% (inactive) | 15.9% (inactive) | 13.2% (inactive) |  | -27.6% (active) | 
Cc1ccc(N=C=C(c2ccccc2)c2ccccc2)cc1 | 97.5% (inactive) | 90.6% (inactive) | 79.2% (inactive) | 80.3% (inactive) | 112% (inactive) | 102% (inactive) | 81.6% (inactive) | 126% (inactive) | -1.03% (active) | 
N#CSCc1ccc(CSC#N)c(Cl)c1 | 86.2% (inactive) | 90.9% (inactive) | 50.5% (inactive) | 36.7% (inactive) | 94.3% (inactive) | 56.5% (inactive) | 41.7% (inactive) | 91.9% (inactive) | 28.9% (inactive) | 
CC(C)(C)CC(C)(C)c1ccc(OCCSC(=N)N)cc1 | 96.4% (inactive) | 51.8% (inactive) | 53.7% (inactive) | 37.2% (inactive) | 72.3% (inactive) | 69.1% (inactive) | 71.3% (inactive) | 60.2% (inactive) | 9.3% (active) | 
COC(=O)c1nc(=S)[nH]c(C(=O)OC)c1C(=O)c1ccc2ccccc2c1 | 104% (inactive) | 103% (inactive) | 97.2% (inactive) | 81% (inactive) | 109% (inactive) | 101% (inactive) | 86.2% (inactive) | 119% (inactive) | 103% (inactive) | 
OC(CNc1ccnc2cc(Cl)ccc12)CNc1ccnc2cc(Cl)ccc12 | 104% (inactive) | 78.6% (inactive) | 37.9% (inactive) | 88.1% (inactive) | 87.5% (inactive) | 99% (inactive) | 101% (inactive) | 76.9% (inactive) | 12% (inactive) | 
O=C1c2ccccc2C(=O)c2sc(Nc3cccc(Cl)c3)nc21 | -16% (active) | 7.78% (active) | -71.3% (active) | -5.49% (active) | 147% (inactive) | -52.8% (active) | 70.4% (inactive) | 79.3% (inactive) | -19.6% (active) | 
Cn1c2ccccc2c2nnc(N/N=C/c3ccccn3)nc21 | 51.3% (inactive) | -11.9% (active) | 12.3% (inactive) | 4.82% (active) | -18.9% (active) | -4.67% (active) | -21.1% (active) | 34.5% (inactive) | -21.7% (active) | 
Nc1nc(N)c2nc(CNc3ccc(C(=O)NC(CCC(=O)O)C(=O)O)cc3)cnc2n1 (configuration not stated) | 60.1% (inactive) and 58.9% (inactive) | 72.9% (inactive) and 44.4% (inactive) | 25.6% (inactive) and 14.7% (inactive) | 13.6% (inactive) and 31.4% (inactive) | 54% (inactive) and 48.1% (inactive) | 19.4% (inactive) | 25.9% (inactive) and 21.9% (inactive) | 45.4% (inactive) and 85.7% (inactive) | 25.8% (inactive) and 31.5% (inactive) | 
CC(C)(C)c1ccc(O)c(C2CCCCC2)c1 | 89% (inactive) | 115% (inactive) | 97.5% (inactive) | 104% (inactive) | 92.2% (inactive) | 103% (inactive) | 116% (inactive) | 107% (inactive) | -31.9% (active) | 
NC(N)=N/N=C/c1ccc([N+](=O)[O-])o1 | 83.4% (inactive) | 122% (inactive) | 86.6% (inactive) | 88.8% (inactive) | 115% (inactive) | 92.8% (inactive) | 106% (inactive) | 105% (inactive) | 103% (inactive) | 
COC(=O)Nc1nc2ccc(C(=O)c3ccccc3)cc2[nH]1 | 44.1% (inactive) and 45.4% (inactive) and -21.7% (active) | 60.4% (inactive) and 39% (inactive) and 21.6% (inactive) | 54.9% (inactive) and 28.7% (inactive) and 58.1% (inactive) | 48% (inactive) and 38.3% (inactive) and 25.3% (inactive) | 65% (inactive) and 75.9% (inactive) and 44.6% (inactive) | 48.3% (inactive) and 54.2% (inactive) | 48.8% (inactive) and 27.1% (inactive) and 15% (inactive) | 13.9% (inactive) and 14.6% (inactive) and -12.2% (active) | 19.3% (inactive) and 7.52% (active) and 7.55% (active) | 
